# In PubChem BioAssay AID588850 (Sanford-Burnham Center for Chemical Genomics, 2011):
# Several values for one entry are separate records, joined by “and”; a condition that tells them apart may be missing. Identical values can stand only once. Screen size: about 360,000 compounds; about 3,100 (0.86%) were called active. The entries come from a sample that favours actives as a whole. A number with no mark means an inactive call.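 The calls were made as follows: active = at least 50% inhibition at 5 µM, scaled per plate between neutral and stimulator controls; inactive = the rest.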
# Assay: NF-kB reporter blockers in CF airway cells – cell-based, GFP fluorescence, uHTS, primary screen (AID 588850);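 also: PAF is a Pseudomonas aeruginosa culture filtrate used as stimulus; plate controls were PAF-stimulated DMSO wells for no effect and unstimulated DMSO wells for full effect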
# Conditions: KKLEB NF-kB-GFP reporter, PAF-induced, GFP fluorescence overnight; at 5 µM; hits give high values
row,SMILES,inhibition
1,O=C(Nc1ccc(Br)c2cccnc12)c1ccc(Cn2cc([N+](=O)[O-])cn2)o1,14.3%
2,O=C(CCCCCCCC(=O)N1CCCCC1)N1CCCCC1,-8.3%
3,COc1ccc(-c2ccc(CN3C(C(C)C)C(=O)N(Cc4cn(CC5CCCCC5)nn4)CCS3(=O)=O)cc2)cn1 (centres undefined),-2.4%
4,C=CCNC(=S)/N=c1/ccccn1Cc1ccccc1,-16.5%
5,COc1ccc(NC(=O)COC(=O)C2COc3ccccc3O2)cc1 (centres undefined),4.2%
6,NC(=S)c1ccc(C(N)=S)o1,14.6%
7,Cc1cccc(NC(=O)Cn2cc(C(=O)c3ccco3)c3ccccc32)c1,-7.8%
8,NS(=O)(=O)c1ccc(CCNC(=O)CCCn2c(SCC(=O)N3CCCC3)nc3ccsc3c2=O)cc1,-8.6%
9,O=C(N/N=C/c1ccccn1)c1cccc(NC(=O)c2ccc(Cl)cc2)c1,8.6%
10,Cc1ccc(C=O)c([B-](F)(F)F)c1,-9.8%
11,COc1ccc(-c2ccc(CN3C(CC(C)C)C(=O)N(Cc4cn(CC5CCCCC5)nn4)CCS3(=O)=O)cc2)cc1 (centres undefined),41.4%
12,O=C(CNC(=O)OCc1ccccc1)Oc1cc2oc(=O)cc(-c3ccccc3)c2cc1Cl,72.8% (active)
13,Cc1ccccc1C(=O)Nc1cccc(-c2nnc(SCC(=O)O)n2C)c1,0.8%
14,CN(C(=O)CC1C(=O)NCCN1Cc1ccc2ccccc2c1)C1CCOCC1 (centres undefined),15.4%
15,CCN(CC)S(=O)(=O)c1ccc2c3c(cccc13)C(=O)S2,54.1% (active)
16,CCOC(=O)C(C(=O)c1ccccc1)C(c1ccccc1)c1nccc2ccccc12 (centres undefined),50.6% (active)
17,CN(CCc1ccccn1)S(=O)(=O)c1ccc2c3c(cccc13)C(=O)N2,5.4%
18,COc1ccc(CNC(=O)C(c2ccc(O)cc2)N(Cc2ccco2)C(=O)c2snc(C(N)=O)c2N)cc1 (centres undefined),80.2% (active)
19,CCc1ccc(N(CC(=O)NCc2cccnc2)S(=O)(=O)c2ccccc2)cc1,-37.4%
20,CC(OC(=O)CNC(=O)c1ccc(Cl)c([N+](=O)[O-])c1)C(=O)NCc1ccco1 (centres undefined),5.2%
21,O=C(c1cccnc1)N(Cc1ccccc1)C(=O)c1cccnc1,11.6%
22,COc1cccc(CCNC(=O)COc2cccc3c2OC(C)(C)C3)c1,17.3%

row,SMILES,inhibition
1,CCOC(=O)C(=Cc1ccccc1)C(=O)c1ccccc1,66.7% (active)
2,Cc1ccc([C@H]2C[C@H](O)[C@@H](n3cc(COC(=O)c4ccccc4)nn3)CN2C(=O)C2CCCCC2)cc1,1.3%
3,O=C(CSc1ccccc1)Nc1ccc(C(=O)Nc2cccc(O)c2)cc1,-12.7%
4,C=CCN(c1ccc(C(N)=O)cc1)S(C)(=O)=O,-12%
5,COc1ccccc1OCc1ccc(C(=O)N2CCN(C)CC2)o1,6.4%
6,CCOC(=O)c1ccc(-c2ccc3ncnc(N(C)Cc4sccc4C)c3c2)o1,32.3%
7,COc1cccc(Cn2cc(/C=N/NC(=O)c3cc(O)cc(O)c3)c3ccccc32)c1,1.7%
8,Cc1ccc(-c2nn(-c3ccccc3)cc2/C=C2\SC(=S)N(CCCCCC(=O)O)C2=O)o1,53.8% (active)
9,CN(C)C(=O)Cn1c(=O)n(S(=O)(=O)c2ccccc2)c2ccccc21,5.9%
10,O=C1/C(=C\c2ccccc2Cl)SC(=S)N1CCC(=O)N1CCCc2ccccc21,8.4%
11,CN=C(NC#N)NCCSCc1nc[nH]c1C,-4.5%
12,Cc1ccc(-n2cc(CN(C)Cc3nccn3C)c(-c3cccc(C)c3)n2)cc1,28.4%
13,O=c1c(/C=N/O)coc2ccc(Cl)cc12,0.9%
14,O=C(Nc1cccc2ccccc12)NC1CC1,-3.5%
15,CC1(C(=O)Nc2cccnc2)Cc2c(-c3ccccc3)ccnc2O1 (centres undefined),14.4%
16,COC(=O)c1ccc(NC(=O)c2ccccc2NS(=O)(=O)c2ccccc2)cc1,59.8% (active)
17,C#C[C@]1(O)CC[C@H]2[C@@H]3CCC4=CC(=O)CC[C@@H]4[C@H]3CC[C@@]21CC,3.1% and 6.1%
18,Cc1nc2ccccn2c(=O)c1NC(=O)c1ccc(Br)o1,11.6%
19,Oc1ccc(Br)cc1/C=N/Nc1ccccn1,107% (active)
20,COCOCCn1cc(CN2CCS(=O)(=O)N(Cc3ccc(-c4ccc(OC)cc4)cc3)C(CC(C)C)C2=O)nn1 (centres undefined),-5%
21,COc1ccccc1-n1nnnc1S(=O)(=O)Cc1ccc(Cl)cc1,85.9% (active)
22,O=C(CCS(=O)(=O)Cc1ccccc1F)NCCCN1CCCCC1,5%
